# Experimental data as given in PMC7862700, “An all-to-all approach to the identification of sequence-specific readers for epigenetic DNA modifications on cytosine”.
# How the values were obtained:
# Assay in all cases: DAPPL (digital affinity profiling via proximity ligation, sequencing); 10 mM Tris-HCl pH 7.5, 50 mM NaCl, 1 mM DTT, 4% glycerol, room temperature, 30 min; GST-TFs on glutathione beads, 16-mer random dsDNA library, 0.1% formaldehyde crosslink after washing; high values mean tight binding
# [1] = target: T1, FEV (Homo sapiens, UniProt Q99581 1-238); details: protein: recombinant; tags: N-terminal GST; dsDNA, one strand shown
# T1 sequence: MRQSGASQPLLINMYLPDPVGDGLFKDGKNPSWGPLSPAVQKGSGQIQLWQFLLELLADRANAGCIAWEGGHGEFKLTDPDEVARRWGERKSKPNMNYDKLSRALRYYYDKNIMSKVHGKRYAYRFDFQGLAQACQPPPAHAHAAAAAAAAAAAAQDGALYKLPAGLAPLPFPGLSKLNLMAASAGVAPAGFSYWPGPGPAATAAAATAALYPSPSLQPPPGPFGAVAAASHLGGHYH
# Procedure, shortened: (§1)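 Each value of binding signal is a hexamer's read frequency for a factor divided by the same hexamer's frequency in the tag-only sample. Barcoded, bead-captured GST fusions of human transcription factors made in yeast were pooled with that sample and incubated with 200 nmole of a random double-stranded 16-mer DNA library in Tris/NaCl/DTT/glycerol buffer at room temperature for 30 min. Washing, 0.1% formaldehyde crosslinking, proximity ligation, PCR and Illumina NextSeq500 sequencing followed.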
# [2] = target: ETV5 (Homo sapiens, UniProt P41161 1-510); details: protein: recombinant; tags: N-terminal GST; dsDNA, one strand shown
# Procedure, shortened: as §1
# [3] = target: HSF1 (Homo sapiens, UniProt Q00613 1-529); details: protein: recombinant; tags: N-terminal GST; chain copies: 3; dsDNA, one strand shown
# Procedure, shortened: as §1
# [4] = target: T2, SPIC (Homo sapiens, UniProt Q8N5J4 1-248); details: protein: recombinant; tags: N-terminal GST; dsDNA, one strand shown
# T2 sequence: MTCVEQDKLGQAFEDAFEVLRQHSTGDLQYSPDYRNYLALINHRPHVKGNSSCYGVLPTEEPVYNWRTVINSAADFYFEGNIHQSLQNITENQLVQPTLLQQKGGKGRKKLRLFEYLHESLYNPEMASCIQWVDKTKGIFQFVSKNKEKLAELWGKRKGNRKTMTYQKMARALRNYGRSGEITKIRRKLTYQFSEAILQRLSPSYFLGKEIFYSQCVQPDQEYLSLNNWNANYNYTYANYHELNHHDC
# Procedure, shortened: as §1
# [5] = target: ELF4 (Homo sapiens, UniProt Q99607 1-663); details: protein: recombinant; tags: N-terminal GST; dsDNA, one strand shown
# Procedure, shortened: as §1
# [6] = target: T3, ELK4 (Homo sapiens, UniProt P28324-2 1-405); details: protein: recombinant; tags: N-terminal GST; dsDNA, one strand shown
# T3 sequence: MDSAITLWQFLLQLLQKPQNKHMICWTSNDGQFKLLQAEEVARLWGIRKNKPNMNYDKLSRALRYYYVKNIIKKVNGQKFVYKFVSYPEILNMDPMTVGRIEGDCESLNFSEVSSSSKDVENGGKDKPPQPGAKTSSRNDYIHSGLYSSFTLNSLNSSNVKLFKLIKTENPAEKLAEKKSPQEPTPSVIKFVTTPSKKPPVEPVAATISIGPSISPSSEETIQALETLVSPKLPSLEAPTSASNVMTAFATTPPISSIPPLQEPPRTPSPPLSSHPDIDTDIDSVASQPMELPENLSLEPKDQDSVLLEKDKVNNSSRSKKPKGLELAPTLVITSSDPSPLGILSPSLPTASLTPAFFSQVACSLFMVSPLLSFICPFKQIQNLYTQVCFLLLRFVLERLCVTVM
# Procedure, shortened: as §1
# [7] = target: T4, ETV2 (Homo sapiens, UniProt O00321 1-342); details: protein: recombinant; tags: N-terminal GST; dsDNA, one strand shown
# T4 sequence: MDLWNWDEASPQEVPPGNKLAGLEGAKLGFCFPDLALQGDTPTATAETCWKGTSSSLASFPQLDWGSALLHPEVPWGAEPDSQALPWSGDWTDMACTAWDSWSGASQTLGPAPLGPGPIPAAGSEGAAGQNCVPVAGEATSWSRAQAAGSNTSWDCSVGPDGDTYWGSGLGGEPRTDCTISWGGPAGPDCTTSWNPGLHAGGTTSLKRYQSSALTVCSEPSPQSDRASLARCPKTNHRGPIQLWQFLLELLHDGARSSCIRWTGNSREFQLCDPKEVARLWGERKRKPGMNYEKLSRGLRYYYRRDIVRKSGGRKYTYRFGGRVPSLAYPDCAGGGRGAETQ
# Procedure, shortened: as §1
# [8] = target: T5, ELF3 (Homo sapiens, UniProt P78545 1-371); details: protein: recombinant; tags: N-terminal GST; dsDNA, one strand shown
# T5 sequence: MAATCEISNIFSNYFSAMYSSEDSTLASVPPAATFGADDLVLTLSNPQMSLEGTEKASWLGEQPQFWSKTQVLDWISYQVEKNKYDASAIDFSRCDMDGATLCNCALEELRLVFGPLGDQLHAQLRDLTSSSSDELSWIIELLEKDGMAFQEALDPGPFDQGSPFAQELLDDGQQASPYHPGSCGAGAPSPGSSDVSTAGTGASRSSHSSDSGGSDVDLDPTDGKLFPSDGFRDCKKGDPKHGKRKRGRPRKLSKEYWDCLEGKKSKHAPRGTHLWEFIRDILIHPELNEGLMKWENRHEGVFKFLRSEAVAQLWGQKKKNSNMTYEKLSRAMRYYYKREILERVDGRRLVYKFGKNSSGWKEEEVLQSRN
# Procedure, shortened: as §1
# [9] = target: CRX (Homo sapiens, UniProt O43186 1-299); details: protein: recombinant; tags: N-terminal GST; dsDNA, one strand shown
# Procedure, shortened: as §1
# [10] = target: ETV1 (Homo sapiens, UniProt P50549 1-477); details: protein: recombinant; tags: N-terminal GST; dsDNA, one strand shown
# Procedure, shortened: as §1
# [11] = target: T6, ERF (Homo sapiens, UniProt P50548 1-548); details: protein: recombinant; tags: N-terminal GST; dsDNA, one strand shown
# T6 sequence: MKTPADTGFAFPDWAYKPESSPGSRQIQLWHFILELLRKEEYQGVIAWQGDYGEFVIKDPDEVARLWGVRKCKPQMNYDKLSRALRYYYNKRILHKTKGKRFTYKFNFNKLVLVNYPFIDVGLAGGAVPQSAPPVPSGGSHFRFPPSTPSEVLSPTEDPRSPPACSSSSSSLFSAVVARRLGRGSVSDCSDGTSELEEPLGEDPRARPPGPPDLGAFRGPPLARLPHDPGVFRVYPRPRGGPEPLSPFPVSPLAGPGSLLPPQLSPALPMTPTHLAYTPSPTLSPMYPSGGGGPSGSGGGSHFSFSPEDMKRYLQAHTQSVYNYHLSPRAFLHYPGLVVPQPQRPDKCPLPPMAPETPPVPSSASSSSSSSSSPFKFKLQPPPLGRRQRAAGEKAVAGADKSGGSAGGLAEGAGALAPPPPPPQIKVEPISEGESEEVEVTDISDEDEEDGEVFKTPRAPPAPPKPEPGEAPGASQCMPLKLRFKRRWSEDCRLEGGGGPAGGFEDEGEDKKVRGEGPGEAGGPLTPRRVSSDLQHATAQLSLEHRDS
# Procedure, shortened: as §1
# [12] = target: T7, ETV3L (Homo sapiens, UniProt Q6ZN32 1-361); details: protein: recombinant; tags: N-terminal GST; dsDNA, one strand shown
# T7 sequence: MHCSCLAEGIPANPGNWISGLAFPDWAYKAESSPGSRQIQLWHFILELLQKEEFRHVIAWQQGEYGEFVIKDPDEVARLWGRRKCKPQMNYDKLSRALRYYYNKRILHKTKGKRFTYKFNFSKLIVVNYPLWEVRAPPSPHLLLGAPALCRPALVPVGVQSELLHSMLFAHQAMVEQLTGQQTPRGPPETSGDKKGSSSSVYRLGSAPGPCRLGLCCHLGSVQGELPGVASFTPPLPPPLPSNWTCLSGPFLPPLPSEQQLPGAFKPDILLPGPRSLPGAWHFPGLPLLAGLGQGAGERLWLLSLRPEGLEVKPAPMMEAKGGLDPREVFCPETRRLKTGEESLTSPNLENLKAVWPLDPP
# Procedure, shortened: as §1
# [13] = target: T8, ETS2 (Homo sapiens, UniProt P15036 1-469); details: protein: recombinant; tags: N-terminal GST; dsDNA, one strand shown
# T8 sequence: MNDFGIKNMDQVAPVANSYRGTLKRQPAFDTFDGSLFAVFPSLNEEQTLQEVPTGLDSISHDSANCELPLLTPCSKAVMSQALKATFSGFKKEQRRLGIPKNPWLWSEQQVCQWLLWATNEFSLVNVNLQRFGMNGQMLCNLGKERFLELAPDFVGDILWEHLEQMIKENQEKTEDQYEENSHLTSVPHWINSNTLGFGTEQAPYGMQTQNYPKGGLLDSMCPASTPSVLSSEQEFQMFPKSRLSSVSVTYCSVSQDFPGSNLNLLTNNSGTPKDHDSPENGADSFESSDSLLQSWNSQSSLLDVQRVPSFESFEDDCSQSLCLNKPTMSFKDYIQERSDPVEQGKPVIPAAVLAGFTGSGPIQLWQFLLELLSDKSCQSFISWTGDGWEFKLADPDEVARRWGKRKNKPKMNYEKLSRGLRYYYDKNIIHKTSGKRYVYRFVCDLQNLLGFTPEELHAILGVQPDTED
# Procedure, shortened: as §1
# [14] = target: T9, SPDEF (Homo sapiens, UniProt O95238 1-335); details: protein: recombinant; tags: N-terminal GST; dsDNA, one strand shown
# T9 sequence: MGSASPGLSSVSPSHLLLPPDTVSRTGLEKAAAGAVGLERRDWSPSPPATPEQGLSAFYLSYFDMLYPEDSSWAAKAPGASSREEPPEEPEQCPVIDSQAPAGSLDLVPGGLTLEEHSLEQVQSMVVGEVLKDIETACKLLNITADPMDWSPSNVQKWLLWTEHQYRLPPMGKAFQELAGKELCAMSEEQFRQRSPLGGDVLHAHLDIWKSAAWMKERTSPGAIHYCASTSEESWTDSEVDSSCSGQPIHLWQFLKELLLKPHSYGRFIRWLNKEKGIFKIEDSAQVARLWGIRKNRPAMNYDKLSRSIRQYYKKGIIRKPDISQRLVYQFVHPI
# Procedure, shortened: as §1
# [15] = target: T10, ETV7 (Homo sapiens, UniProt Q9Y603 1-341); details: protein: recombinant; tags: N-terminal GST; dsDNA, one strand shown
# T10 sequence: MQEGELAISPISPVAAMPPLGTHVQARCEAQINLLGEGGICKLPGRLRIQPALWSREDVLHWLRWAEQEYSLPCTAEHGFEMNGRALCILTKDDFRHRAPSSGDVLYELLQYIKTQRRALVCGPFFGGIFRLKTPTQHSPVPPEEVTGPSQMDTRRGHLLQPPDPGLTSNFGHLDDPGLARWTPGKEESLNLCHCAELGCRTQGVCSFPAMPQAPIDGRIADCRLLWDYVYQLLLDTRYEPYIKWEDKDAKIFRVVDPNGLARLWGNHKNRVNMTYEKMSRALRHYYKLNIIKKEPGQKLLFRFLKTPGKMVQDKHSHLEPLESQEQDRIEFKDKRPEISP
# Procedure, shortened: as §1
# [16] = target: T11, ELF5 (Homo sapiens, UniProt Q9UKW6-2 1-255); details: protein: recombinant; tags: N-terminal GST; dsDNA, one strand shown
# T11 sequence: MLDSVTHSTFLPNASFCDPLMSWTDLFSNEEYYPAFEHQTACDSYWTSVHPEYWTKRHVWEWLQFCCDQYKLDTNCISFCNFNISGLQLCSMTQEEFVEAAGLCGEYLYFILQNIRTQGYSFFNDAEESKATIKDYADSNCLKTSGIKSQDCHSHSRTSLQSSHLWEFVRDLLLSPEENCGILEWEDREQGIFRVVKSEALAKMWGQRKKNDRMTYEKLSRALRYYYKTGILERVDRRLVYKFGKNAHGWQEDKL
# Procedure, shortened: as §1
# [17] = target: T12, ETV3 (Homo sapiens, UniProt P41162-2 1-143); details: protein: recombinant; tags: N-terminal GST; dsDNA, one strand shown
# T12 sequence: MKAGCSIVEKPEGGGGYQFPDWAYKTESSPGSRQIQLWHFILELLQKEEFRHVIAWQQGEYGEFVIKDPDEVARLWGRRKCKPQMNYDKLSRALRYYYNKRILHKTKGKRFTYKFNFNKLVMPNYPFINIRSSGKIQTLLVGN
# Procedure, shortened: as §1
# [18] = target: ETV6 (Homo sapiens, UniProt P41212 1-452); details: protein: recombinant; tags: N-terminal GST; dsDNA, one strand shown
# Procedure, shortened: as §1
# ETV5, sequence (P41161 whole entry): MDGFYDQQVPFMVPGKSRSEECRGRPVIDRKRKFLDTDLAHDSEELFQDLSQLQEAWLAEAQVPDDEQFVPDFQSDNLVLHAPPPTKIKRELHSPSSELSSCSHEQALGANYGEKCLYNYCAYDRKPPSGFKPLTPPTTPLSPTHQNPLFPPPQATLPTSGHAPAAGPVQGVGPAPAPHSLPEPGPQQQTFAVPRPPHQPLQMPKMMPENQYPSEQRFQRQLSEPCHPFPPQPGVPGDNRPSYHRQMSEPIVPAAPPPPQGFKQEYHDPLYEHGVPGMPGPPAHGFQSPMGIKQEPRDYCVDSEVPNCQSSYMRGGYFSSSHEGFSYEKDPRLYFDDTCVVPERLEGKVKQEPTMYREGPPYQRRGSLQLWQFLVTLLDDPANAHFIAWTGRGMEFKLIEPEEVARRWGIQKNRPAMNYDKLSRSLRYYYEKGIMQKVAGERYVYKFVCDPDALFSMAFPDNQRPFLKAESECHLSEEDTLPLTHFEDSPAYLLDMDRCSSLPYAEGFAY
# CRX, sequence (O43186 whole entry): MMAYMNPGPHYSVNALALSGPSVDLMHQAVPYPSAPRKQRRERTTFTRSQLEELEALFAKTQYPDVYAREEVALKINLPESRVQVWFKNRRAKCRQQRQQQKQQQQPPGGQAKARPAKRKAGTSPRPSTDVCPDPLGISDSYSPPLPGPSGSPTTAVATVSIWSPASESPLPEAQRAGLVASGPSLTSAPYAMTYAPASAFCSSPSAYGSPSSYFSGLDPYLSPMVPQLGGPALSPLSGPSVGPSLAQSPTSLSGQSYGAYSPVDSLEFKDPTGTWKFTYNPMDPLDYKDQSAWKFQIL
# ELF4, sequence (Q99607 whole entry): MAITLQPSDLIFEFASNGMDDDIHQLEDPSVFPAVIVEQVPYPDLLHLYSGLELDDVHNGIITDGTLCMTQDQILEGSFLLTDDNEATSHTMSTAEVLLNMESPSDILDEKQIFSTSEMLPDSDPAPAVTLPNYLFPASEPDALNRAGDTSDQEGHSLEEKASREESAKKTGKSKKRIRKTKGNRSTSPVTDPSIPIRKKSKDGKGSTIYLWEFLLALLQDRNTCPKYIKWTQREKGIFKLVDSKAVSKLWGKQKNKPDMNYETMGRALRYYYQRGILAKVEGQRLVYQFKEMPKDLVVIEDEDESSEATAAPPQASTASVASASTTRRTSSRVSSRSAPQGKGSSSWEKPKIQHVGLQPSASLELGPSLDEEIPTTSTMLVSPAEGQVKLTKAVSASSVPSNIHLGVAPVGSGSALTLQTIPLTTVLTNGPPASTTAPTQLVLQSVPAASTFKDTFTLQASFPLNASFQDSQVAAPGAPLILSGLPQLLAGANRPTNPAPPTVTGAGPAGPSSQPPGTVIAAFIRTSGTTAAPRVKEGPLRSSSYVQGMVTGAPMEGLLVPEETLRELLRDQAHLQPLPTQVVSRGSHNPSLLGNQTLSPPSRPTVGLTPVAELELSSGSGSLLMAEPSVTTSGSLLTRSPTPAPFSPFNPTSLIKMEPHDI
# HSF1, sequence (Q00613 whole entry): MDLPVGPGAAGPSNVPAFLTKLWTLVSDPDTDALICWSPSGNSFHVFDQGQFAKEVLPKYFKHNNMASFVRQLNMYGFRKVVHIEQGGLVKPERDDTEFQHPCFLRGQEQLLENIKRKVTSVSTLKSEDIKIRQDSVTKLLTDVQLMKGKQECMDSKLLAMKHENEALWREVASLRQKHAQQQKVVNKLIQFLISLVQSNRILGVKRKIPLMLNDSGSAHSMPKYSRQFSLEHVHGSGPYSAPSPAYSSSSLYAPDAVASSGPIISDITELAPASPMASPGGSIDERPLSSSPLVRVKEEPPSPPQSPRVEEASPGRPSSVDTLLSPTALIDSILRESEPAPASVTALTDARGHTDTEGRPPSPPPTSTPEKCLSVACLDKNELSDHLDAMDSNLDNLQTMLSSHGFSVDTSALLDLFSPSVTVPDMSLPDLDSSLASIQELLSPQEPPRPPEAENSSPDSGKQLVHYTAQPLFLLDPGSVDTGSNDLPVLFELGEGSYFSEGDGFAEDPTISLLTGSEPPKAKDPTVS
# ETV6, sequence (P41212 whole entry): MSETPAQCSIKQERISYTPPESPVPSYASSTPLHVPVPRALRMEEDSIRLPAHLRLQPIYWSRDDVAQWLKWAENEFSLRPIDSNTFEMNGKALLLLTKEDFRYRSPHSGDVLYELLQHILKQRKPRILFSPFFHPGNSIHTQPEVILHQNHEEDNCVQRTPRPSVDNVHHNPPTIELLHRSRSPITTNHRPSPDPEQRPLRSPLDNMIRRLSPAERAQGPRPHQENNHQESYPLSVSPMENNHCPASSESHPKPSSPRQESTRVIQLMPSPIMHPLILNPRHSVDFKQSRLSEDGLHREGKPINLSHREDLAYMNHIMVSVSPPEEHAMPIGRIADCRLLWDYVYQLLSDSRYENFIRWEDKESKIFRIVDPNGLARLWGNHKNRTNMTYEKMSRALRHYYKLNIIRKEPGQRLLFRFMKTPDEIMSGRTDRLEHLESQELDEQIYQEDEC
# ETV1, sequence (P50549 whole entry): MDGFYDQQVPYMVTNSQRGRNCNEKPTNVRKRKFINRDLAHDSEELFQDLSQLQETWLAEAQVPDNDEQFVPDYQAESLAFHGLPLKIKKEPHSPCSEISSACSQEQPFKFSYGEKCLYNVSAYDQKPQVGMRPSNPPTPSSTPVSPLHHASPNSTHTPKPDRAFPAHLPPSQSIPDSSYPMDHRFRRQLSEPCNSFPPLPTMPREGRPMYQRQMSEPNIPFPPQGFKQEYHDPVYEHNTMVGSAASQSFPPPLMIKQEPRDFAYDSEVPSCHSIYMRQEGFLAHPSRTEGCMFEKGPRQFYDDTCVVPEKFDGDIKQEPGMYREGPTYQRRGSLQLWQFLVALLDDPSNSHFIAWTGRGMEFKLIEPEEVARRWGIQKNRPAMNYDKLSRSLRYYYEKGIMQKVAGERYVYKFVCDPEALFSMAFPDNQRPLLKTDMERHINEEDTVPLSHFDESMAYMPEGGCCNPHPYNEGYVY
sequence,measurement,setting,value
TTGCCT,binding signal,[1],"1.19 fold enrichment (6-mer frequency, TF over GST control)"
same,binding signal,[2],"1.22 fold enrichment (6-mer frequency, TF over GST control)"
same,binding signal,[3],"1.13 fold enrichment (6-mer frequency, TF over GST control)"
same,binding signal,[4],"1.42 fold enrichment (6-mer frequency, TF over GST control)"
same,binding signal,[5],"1.29 fold enrichment (6-mer frequency, TF over GST control)"
same,binding signal,[6],"1.2 fold enrichment (6-mer frequency, TF over GST control)"
same,binding signal,[7],"1.19 fold enrichment (6-mer frequency, TF over GST control)"
same,binding signal,[8],"1.42 fold enrichment (6-mer frequency, TF over GST control)"
same,binding signal,[9],"1.16 fold enrichment (6-mer frequency, TF over GST control)"
same,binding signal,[10],"1.37 fold enrichment (6-mer frequency, TF over GST control)"
same,binding signal,[11],"1.18 fold enrichment (6-mer frequency, TF over GST control)"
same,binding signal,[12],"1.34 fold enrichment (6-mer frequency, TF over GST control)"
same,binding signal,[13],"1.24 fold enrichment (6-mer frequency, TF over GST control)"
same,binding signal,[14],"1.18 fold enrichment (6-mer frequency, TF over GST control)"
same,binding signal,[15],"1.23 fold enrichment (6-mer frequency, TF over GST control)"
same,binding signal,[16],"1.19 fold enrichment (6-mer frequency, TF over GST control)"
same,binding signal,[17],"1.14 fold enrichment (6-mer frequency, TF over GST control)"
same,binding signal,[18],"1.1 fold enrichment (6-mer frequency, TF over GST control)"
